# According to PubChem BioAssay AID1224865 (Sanford-Burnham Center for Chemical Genomics, 2016):
# Screen size: about 360,000 compounds; about 1,100 (0.31%) were called active. Rule as the data show it: active = activity change above about 30% (passing the limit was not always enough); inactive = the rest. Shown is part of a subset that was picked to be rich in actives.
# Biological target: Hepatocyte nuclear factor 4-alpha (Homo sapiens) (UniProt P41235)
# Experiment: change in binding of human HNF4A to DNA, primary screen, biochemical, fluorescence polarization, FITC-DNA (AID 1224865)
# Conditions: 1 h, at 10 µM, hits give high values
# Hepatocyte nuclear factor 4-alpha (Homo sapiens), sequence (P41235 whole entry, looked up): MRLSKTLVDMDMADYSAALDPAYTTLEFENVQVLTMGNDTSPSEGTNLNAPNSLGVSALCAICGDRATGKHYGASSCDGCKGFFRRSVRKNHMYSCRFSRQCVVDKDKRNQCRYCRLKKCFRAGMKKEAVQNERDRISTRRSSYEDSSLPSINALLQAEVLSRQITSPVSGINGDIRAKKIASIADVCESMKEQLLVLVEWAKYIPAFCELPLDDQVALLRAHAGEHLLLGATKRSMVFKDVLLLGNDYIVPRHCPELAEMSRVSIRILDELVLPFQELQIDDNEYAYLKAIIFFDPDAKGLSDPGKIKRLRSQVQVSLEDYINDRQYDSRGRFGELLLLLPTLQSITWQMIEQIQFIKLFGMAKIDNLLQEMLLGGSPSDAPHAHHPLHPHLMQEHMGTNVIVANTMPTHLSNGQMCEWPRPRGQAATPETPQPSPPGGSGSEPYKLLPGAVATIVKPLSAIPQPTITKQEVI
row,Structure (SMILES),activity change
1,COc1ccc(C(=O)N2CCCCC2c2cc(C(=O)Nc3ccc(F)c(Cl)c3)no2)cc1 (stereo unspecified),-0.55% (inactive)
2,CCc1nnc(NC(=O)c2ccco2)s1,0.04% (inactive)
3,CC(=O)c1cc(NC(=O)c2ccccc2)c(=O)oc1/C=C/N(C)C,102% (active)
4,Cc1noc(C)c1S(=O)(=O)Nc1ccc(C(=O)N2CCN(c3ccc(F)cc3)CC2)cc1,1.2% (inactive)
5,Cc1nc(SCC(=O)N2CCc3ccccc3C2)c2c(C)c(C)sc2n1,-0.31% (inactive)
6,N/C(=N\S(=O)(=O)c1ccc(Cl)cc1)N1CCOCC1,4.34% (inactive)
7,O=C(OC(C(=O)NC1CCCC1)c1ccc(F)cc1)c1ccno1 (stereo unspecified),-0.09% (inactive)
8,CN(C)c1ccc(-n2cccc2/C=C2/SC(=Nc3ccc(F)cc3)NC2=O)cc1,35.7% (active)
9,O=C(CSc1nnc(Cn2cnc3ccccc32)o1)c1ccccc1,1.06% (inactive)
10,Cc1ccc(C(=O)OCC(=O)NC2CCCCCCC2)cc1C,-0.78% (inactive)
11,CC1=CC2=NC(=O)/C(=C/c3coc4ccccc4c3=O)C(=N)N2O1,6.6% (inactive)
12,N#Cc1ccccc1NC(=O)COc1c(Br)cc(Br)c2cccnc12,-0.16% (inactive)
13,Cc1nc(SCC(=O)N2CC(=O)Nc3ccccc32)c2c(C)c(C)sc2n1,-0.27% (inactive)
14,COc1cccc(/C=N/NC(=O)c2[nH]nc3c2CCc2ccccc2-3)c1O,49.2% (active)
15,Cc1ccc(CSCC(=O)N(C)CC(=O)Nc2cccc(F)c2)cc1,-2.3% (inactive)
16,O=c1cc(CN2CCCCCCC2)c2c(ccc3ccccc32)o1,-1.79% (inactive)
17,CN(CC(=O)Nc1cccc(F)c1)C(=O)CC1CCCC1,-0.01% (inactive)
18,Cc1cccc(NS(=O)(=O)c2ccc([N+](=O)[O-])cc2)n1,0.15% (inactive)
19,COc1cc(NS(=O)(=O)c2ccc(NC(=O)c3ccc(S(=O)(=O)N4CCCCC4)cc3)cc2)ncn1,-0.94% (inactive)
20,CCOc1ccc(-c2nc(C)sc2CC(=O)O)cc1,1.37% (inactive)
21,O=C(Nc1ccncc1)c1cc(-c2ccccn2)nc2ccc(Br)cc12,43.9% (active)
22,COc1cc(/C=C2/SC(=S)N(Cc3ccccc3)C2=O)cc(OC)c1O,48.1% (active)
23,Cc1nn(Cc2ccc(C(=O)N3N=C(C(F)F)CC3(O)C(F)F)cc2)c(C)c1[N+](=O)[O-] (stereo unspecified),1.52% (inactive)

row,Structure (SMILES),activity change
1,Cc1ccc(C)c(C(=O)COC(=O)Cn2[nH]c(=O)c3ccccc3c2=O)c1,-0.2% (inactive)
2,CCCCSCCCNC(=O)C1CCC(CNS(=O)(=O)c2ccc(NC(C)=O)cc2)CC1 (stereo unspecified),2.47% (inactive)
3,O=C1Nc2cc(C(=O)N3CCN(c4ccc(F)cc4)CC3)ccc2NC1CSCc1cccc(F)c1 (stereo unspecified),102% (active)
4,Cc1cc(NC(=O)CSc2nnnn2-c2ccc(F)cc2)no1,2.72% (inactive)
5,NC(=O)C1(Nc2ccc([N+](=O)[O-])cc2)CCCC1,-1.78% (inactive)
6,COc1ccc(CCNC(=O)CN(C)S(=O)(=O)c2ccc3nc(C)sc3c2)cc1OC,3.34% (inactive)
7,COc1ccccc1C(=O)N1CCN=C1SCc1cccnc1,2.47% (inactive)
8,COc1cccc(-c2ccc3c(c2)S(=O)(=O)c2cccc(C(=O)O)c2C3=O)c1OC,1.88% (inactive)
9,CCc1ccc(NC(=O)CC2C(=O)NCCN2C(=S)Nc2ccccc2)cc1 (stereo unspecified),1.59% (inactive)
10,FC(F)Oc1ccc(NC(=S)NCc2ccco2)cc1Cl,8.22% (inactive)
11,CC/C(=C(/c1ccccc1)c1ccc(OCC[N+](C)(C)C)cc1)c1ccccc1,7.53% (inactive)
12,Cc1c(C(=O)Nc2cccc(Cl)c2)cn2c(nc3ccccc32)c1C#N,0.36% (inactive)
13,NC(CSC(c1ccccc1)(c1ccccc1)c1ccc(-c2ccccc2)cc1)C(=O)O (stereo unspecified),-4.58% (inactive)
14,C#CCOCCOCCOCCNc1nc(N2CCN(C(=O)C(Cc3ccc(O)cc3)n3cc(C(N)CC(C)C)nn3)CC2)nc(N2CCN(C(=O)C(Cc3ccc(O)cc3)n3cc(C(N)C(C)CC)nn3)CC2)n1 (stereo unspecified),2.78% (inactive)
15,COc1ccc(Cn2cccc(NC(=O)Nc3ccc(C#N)cc3)c2=O)cc1,-3.37% (inactive)
16,COc1cc(/C=N\NC(=O)c2nonc2N)c(OC)cc1Br,-0.19% (inactive)
17,Cc1c(C=O)n(C)n(-c2ccccc2)c1=O,1.77% (inactive)
18,O=C(CCN1C(=O)C2CCCCC2C1=O)Nc1ccc(OC(F)F)cc1 (stereo unspecified),1.26% (inactive)
19,N#CCCN1CCN(S(=O)(=O)c2ccc(S(=O)(=O)NC3CCCCC3)cc2)CC1,0.96% (inactive)
20,CCCC(O)(CCC)C(=O)NN(C(=O)CCl)c1cccc(C)c1,0.04% (inactive)
21,O=C(COC(=O)CSc1ccccc1)Nc1ccc(F)cc1F,-1.87% (inactive)
22,Cc1cccc(C)c1NC(=O)C(c1ccc(C(F)(F)F)cc1)n1c(=O)c(-c2ccco2)nc2ccccc21 (stereo unspecified),26.7% (inactive)
23,Cc1ccc(-c2cnc(C(O)c3cc(Cl)cc(Cl)c3)[nH]2)cc1 (stereo unspecified),2.03% (inactive)

row,Structure (SMILES),activity change
1,C[C@@H]1CN([C@H](C)CO)C(=O)c2cc(Br)cnc2O[C@@H]1CN(C)Cc1cncnc1,3.08% (inactive)
2,CC(C)(C)NC(=O)c1ccc(Cn2cc(C(F)(F)F)ccc2=O)cc1,-4.39% (inactive)
3,COC(=O)[C@]1(C)N[C@H](c2ccc(-c3ccc(Cl)c(Cl)c3)cc2)[C@@H]2C(=O)N(C)C(=O)[C@@H]21,-0.96% (inactive)
4,CC(=O)N1C(=O)/C(=C2\SC(=S)N(NC(=O)c3ccc(O)cc3)C2=O)c2ccccc21,-1.57% (inactive)
5,CCOc1[nH]n(-c2ccc(Cl)cc2)c(=O)c1C=Nc1ccc(O)cc1,-5.55% (inactive)
6,O=C(NC1CCCC1)C1c2ccccc2OCC(=O)N1CC(F)(F)F (stereo unspecified),2% (inactive)
7,CCCNC(=O)c1cc(C2CCCCN2S(=O)(=O)c2cn(C)cn2)on1 (stereo unspecified),-2.31% (inactive)
8,Cc1ccc2[nH]c(=O)c(CN(CCCN(C)C)C(=O)Nc3cccc(Cl)c3)cc2c1,4.9% (inactive)
9,CC(O)c1nc2ccccc2n1Cc1ccc([N+](=O)[O-])cc1 (stereo unspecified),-3.67% (inactive)
10,CC(C)CC(=O)Nc1ccc(Cc2ccncc2)cc1,1.88% (inactive)
11,Cc1ccccc1CN1CCN(C(=O)c2cccc(F)c2)CC1,3.17% (inactive)
12,CSc1sc(C)cc1C1C(C#N)=C(N)N(c2cccnc2)C2=C1C(=O)CCC2 (stereo unspecified),-3.92% (inactive)
13,COc1ccc(NC2=CC(=S)NC(C)(C)C2)cc1,39.2% (active)
14,CCOC(OCC)c1ccc(/C=C\c2nccc(N)n2)cc1,2.56% (inactive)
15,C#CCOCCOCCOCCNc1nc(N2CCN(C(=O)C([C@@H](C)O)n3cc([C@@H](N)CCCCN)nn3)CC2)nc(N2CCN(C(=O)[C@H](CCCCN)n3cc(CN)nn3)CC2)n1 (stereo partly specified),59.9% (active)
16,Cc1nc2ccccc2nc(=O)c1NNc1ccc([N+](=O)[O-])cc1,71% (active)
17,O=C(Nc1ccc(Br)cc1)c1cc(S(=O)(=O)Nc2ccccn2)ccc1Cl,0.97% (inactive)
18,COc1ccc2oc(N)nc2c1,0.82% (inactive)
19,CCc1ccc2nc3sc(C(=O)Nc4nnc(CC)s4)c(N)c3cc2c1,45.1% (active)
20,Cc1ccc(-c2csc(NC(=O)Cn3[nH]c(=O)c4ccccc4c3=O)n2)cc1,50% (active)
21,Cc1nc(SCC(=O)Nc2cc(C)on2)c2c(C)c(C)sc2n1,49.9% (active)
22,COC(=O)/C(C#N)=C/c1occc1C,-1.39% (inactive)
23,O=C(c1ccc[nH]c1=S)N1CCN(S(=O)(=O)c2ccc(Br)cc2Cl)CC1,0.57% (inactive)

row,Structure (SMILES),activity change
1,Cc1oc2nc(SCC(=O)Nc3ccc(S(N)(=O)=O)cc3)nc(NC(=O)c3ccccc3)c2c1C,-0.08% (inactive)
2,COC(=O)c1ccccc1N=NNc1ccc([N+](=O)[O-])cc1,-3.24% (inactive)
3,CN1OC[C@@H]2CN(C(=O)c3cccnc3)[C@H](c3ccc(N4CCCCC4)cc3)C[C@@H]21,10.4% (inactive)
4,Cc1cc(NC(=O)CSc2nccn2-c2ccc([N+](=O)[O-])cc2)no1,35.4% (active)
5,CCn1c(/C=C/c2ccc([N+](=O)[O-])o2)nc2ccccc2c1=O,92.1% (active)
6,COc1ccc(CCNC2=CC(=O)CC(C)(C)C2)cc1,2.16% (inactive)
7,O=C(CCCn1c(=O)c2sccc2n(CC(=O)NCC2CCCO2)c1=O)NCc1ccco1 (stereo unspecified),-1.63% (inactive)
8,O=C(NCc1ccccc1)C1CNCC(C(=O)NCc2ccccc2)C1 (stereo unspecified),-1.7% (inactive)
9,COC(=O)c1cccc(N(CC(=O)NCC2CCCO2)C(=O)CCC(=O)Nc2cc(C)on2)c1 (stereo unspecified),2.32% (inactive)
10,O=C(O)c1ccc(NN=CC2=C(N3CCOCC3)/C(=C/c3ccccc3)CC2)cc1,41.5% (active)
11,CCOC(=O)C1CCN(C(=O)C2CCN(S(=O)(=O)CC)CC2)CC1,-4.66% (inactive)
12,Cn1c2ccccc2c2cc(/C=C(\NC(=O)c3ccccc3)C(=O)NCC(=O)O)ccc21,43.6% (active)
13,O=C(COC(=O)c1ccc(F)cc1F)Nc1ncccn1,38.7% (active)
14,CCOCCCNC(=O)Cc1cc(=O)[nH]c(=O)[nH]1,-0.4% (inactive)
15,CN(C)C(=O)CCC(=O)N1CCCCC1C(=O)Nc1ccc(Oc2ccccc2F)cc1 (stereo unspecified),1.87% (inactive)
16,CCc1ccc2oc(=O)cc(CN3CCCCC3C)c2c1 (stereo unspecified),39.9% (active)
17,COc1cc(/C=C(\C#N)c2nc3ccccc3[nH]2)ccc1O,50.5% (active)
18,Cc1ccccc1OCCC(=O)Nc1c(C)n(C)n(-c2ccccc2)c1=O,-0.09% (inactive)
19,CN1/C(=c2/s/c(=C3/C(=O)N(c4ccccc4)NC3=Nc3ccccc3)n(C)c2=O)C(C)(C)c2ccccc21,66.2% (active)
20,Cc1cccc(NC(=O)c2ccc(S(=O)(=O)N(C)CC3CCCO3)cc2)c1C (stereo unspecified),-0.21% (inactive)
21,CC1CCCCC1NC(=O)C1CCCN1S(=O)(=O)c1cccc2nsnc12 (stereo unspecified),-0.79% (inactive)
22,O=C(O)C1CCC(CNS(=O)(=O)c2ccc(Br)cc2)CC1 (stereo unspecified),1.62% (inactive)
